Values without a mark were called inactive. The call rests on the fitted dose curve.
Assay: qHTS assay to identify small molecule agonists of the sonic hedgehog signaling (Shh) pathway (AID 1259368);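 further: NIH/3T3-derived 3T3Gli1-Luc cells carrying a stable Gli1-driven firefly luciferase reporter; nearly all actives have a fitted effect of over 15% in size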
Conditions: NIH/3T3 Gli1-Luc reporter, luciferase, 24 h; series mostly up to 92.4 µM; activity change: at the top concentration
Excerpt: National Center for Advancing Translational Sciences [NCATS]
NIH Chemical Genomics Center [NCGC]
U.S. Environmental Protection Agency [EPA]
National Institutes of Environmental Health Sciences [NIEHS]
National Toxicology Program [NTP]
The sonic hedgehog (Shh) pathway is essential for normal embryonic development. Dysregulation of the Shh pathway can cause severe developmental defects in organs. Therefore chemicals that interfere with the pathway are potential developmental toxicants. A cell line designated 3T3Gli1-Luc (DMB/OARSA/CFSAN/FDA, Laurel, MD), a NIH/3T3 derived clone containing stably integrated Gli1-Luc reporter is used to detect chemical interference of the Shh pathway, by changes in the expression of the firefly Luc gene under the control of the Gli1 transcriptional response element. This cell line was used to screen Tox21 libraries for identifying and prioritizing the potential developmental toxicants that interfere Shh pathway.
3T3 Gli1-Luc cells were dispensed at 2,000 per well in 5uL of culture medium into white solid bottom 1536-well plates (Greiner Bio-One, Monroe, NC) using a Multidrop Combi (Thermo Scientific, Waltham, MA) dispenser. The assay plates were incubated at 37 C and 5% CO2 for 4hr, and then 23nL of compounds dissolved in DMSO and positive control were transferred using a Pintool station (Wako, San Diego, CA). The assay plates were incubated at 37C and 5% CO2 for 24hr. For luciferase read, 4uL of Amplite Luciferase reporter gene assay reagent (AAT Bioquest, Inc. Sunnyvale, CA) was added to each well of the assay plates using Flying Reagent Dispenser (FRD, Aurora Discovery, San Diego, CA) and incubated at room temperature for 30min. The luminescence signal was measured using a ViewLux plate reader (Perkin Elmer, Shelton, CT).
On the % scale 0 is the no-effect control and ±100 the full control effect.

| SMILES | activity change |
| --- | --- |
| CCOC(=O)[C@H](CCc1ccccc1)N[C@@H](C)C(=O)N1CCC[C@H]1C(=O)O | -0.434% [at 42.5 µM, stronger effect = higher value] |
| COCc1ccc(COC)cc1 | 0.0424% |
| FC(F)(F)C(F)(F)C(F)(F)C(F)(F)C(F)(F)C(F)(F)C(F)(F)C(F)(F)C(F)(F)C(F)(F)F | -0.701% [at 8.39 µM, stronger effect = higher value] |
| NC(=O)CCCCC1CCSS1 (stereo not given) | 0.706% [at 42.5 µM, stronger effect = higher value] |
| CCCCCCCCCCCCI | 0.14% |
| CCCC=O | 0.465% |
| C/C=C1\C(=O)C[C@H]2[C@@H]3CCC4=CC(=O)CC[C@]4(C)[C@H]3CC[C@]12C | 1.1% [at 42.5 µM, stronger effect = higher value] |
| CCN1CCCC(OC(=O)C(c2ccccc2)c2ccccc2)C1 (stereo not given) | 0.0893% [at 42.5 µM, stronger effect = higher value] |
| OC/C=C/c1ccccc1 | 0.0681% |
| C=C(C)[C@H]1CC=C(C)CC1 | -15.9% |
| O=[N+]([O-])c1ccc(Oc2ccc([N+](=O)[O-])cc2)cc1 | 0.318% |
| Cc1c(C)n(CCN(C)C)c2ccc(C(=O)OCCN(C)C)cc12 | 1.3% [at 42.5 µM, stronger effect = higher value] |
| OCC(CO)(CO)COCC(CO)(CO)CO | 0.301% |
| OCC(O)[C@@H](O)[C@H](O)[C@H](O)CO[C@H]1O[C@H](CO)[C@@H](O)[C@H](O)[C@H]1O (stereo not given in full) | 1.28% |
| CC12CCC(CC1=O)C2(C)C (stereo not given) | 0.0906% |
| CC(C)[N+](C)(C)CC(O)COc1cccc2ccccc12 (stereo not given) | 0.0243% [at 42.5 µM, stronger effect = higher value] |
| OC1OC[C@@H](O)[C@H](O)[C@H]1O (stereo not given in full) | 0.342% |
| COCCOC(=O)CC#N | 0% |
| Nc1[nH]c(=O)ncc1F | -0.153% [at 42.5 µM, stronger effect = higher value] |
| CCCc1ccc(N)cc1 | -0.116% |

| SMILES | activity change |
| --- | --- |
| Cc1cc(C)c(NC(=O)CN(CC(=O)O)CC(=O)O)c(C)c1Br | -0.181% [at 42.5 µM, stronger effect = higher value] |
| O=C1CC2(CCCC2)CC(=O)N1 | -0.0291% [at 42.5 µM, stronger effect = higher value] |
| N#CCc1ccccc1[N+](=O)[O-] | 0.0277% |
| COc1cc(O)cc(O)c1 | -1.32% [at 42.5 µM, stronger effect = higher value] |
| COc1nc(C)nc(N)n1 | -0.561% |
| CCC(=O)c1cccc(Cl)c1 | -0.366% |
| CC/C=C\C#N | 0.819% |
| NC(N)=NS(=O)(=O)c1ccc(N)cc1 | 0.253% [at 42.5 µM, stronger effect = higher value] |
| CCOC(=O)Nc1ccc2c(c1)N(C(=O)CCN1CCOCC1)c1ccccc1S2 | 0.157% [at 42.5 µM, stronger effect = higher value] |
| Nc1ncnc2c1ncn2Cc1c(F)cccc1Cl | -0.0107% [at 42.5 µM, stronger effect = higher value] |
| C(=C(c1ccccc1)c1ccccc1)c1ccccc1 | 0.763% |
| O=C(O)C1CCC1 | -0.639% [at 42.5 µM, stronger effect = higher value] |
| CC(O)CN(CCCN(C)C)CCCN(C)C (stereo not given) | 0.621% |
| Nc1cc(C(Cl)=C(Cl)Cl)c(S(N)(=O)=O)cc1S(N)(=O)=O | 0.157% [at 42.5 µM, stronger effect = higher value] |
| CCc1cc(S(=O)(=O)O)c2cc(C(C)C)cccc1-2 | 0.0495% [at 42.5 µM, stronger effect = higher value] |
| CC(C)CCOC(=O)CC(C)C | -0.363% |
| CC(=O)NC(Cc1ccccc1)C(=O)O (stereo not given) | 0.0729% [at 42.5 µM, stronger effect = higher value] |
| CC(C)(O)c1ccccc1 | 1.77% |
| NCCN1CCNC1=O | 0.972% |
| CO[Si](CCCNCCC[Si](OC)(OC)OC)(OC)OC | 0.187% |

Source: PubChem BioAssay (Tox21)
